Test results taken from the supplement of paper PMC10849652.
Of roughly 7,900 targets only a part is listed; those with a hit were picked by preference. About 0.6% of all pairs of compound and target were hits. A number with no mark means an inactive call.

Columns and labels:
Assay in all cases: log2 fold change, soluble protein after heating vs DMSO (PISA); higher = thermal stabilisation; K562 cells, 10 uM, 30 min; active = over 0.2 and 3.5 SD of the protein, either way, in both replicates (recomputed)
[1] = compound: CC1=C(C=C(C=C1)NC(=O)C2=CC(=CC=C2)C(C)(C)C#N)NC3=CC4=C(C=C3)N=CN(C4=O)C
Method in brief: (§1)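 Quantification of soluble protein used TMTpro 16plex LC-MS/MS, with channel sums equalised. Samples were the supernatant after 21,000xg for 90 min of pooled aliquots from K562 cells (2×10^6 cells/mL) treated with 10 μM compound for 30 min, heated for 3 min over 48°C-58°C, and extracted in PBS with 0.5% NP-40 at 4°C. Values, from duplicates, describe thermal stability against control samples on a log2 fold-change scale.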

[2] = compound: CC1=C(C=C(C=C1)NC(=O)C2=CC(=CC=C2)N(C)C)NC(=O)C3=CC=C(C=C3)O
Method in brief: as §1

[3] = compound: CC1=CC=C(C=C1)SC2=C3C=C(SC3=CN=C2)C(=O)N
Method in brief: as §1

[4] = compound: CC1=NC(=CC=C1)C2=C(N=C(N2)C(C)(C)C)C3=CC4=NC=CN=C4C=C3
Method in brief: as §1

[5] = compound: CCCCN(Cc1ccc(C(=O)NO)cc1)C(=O)Nc1ccccc1 [Nexturastat A]
Method in brief: as §1

[6] = compound: CCCS(=O)(=O)Nc1ccc(F)c(C(=O)c2c[nH]c3ncc(-c4ccc(Cl)cc4)cc23)c1F [vemurafenib]
Method in brief: as §1

[7] = compound: CCCS(=O)(=O)Nc1ccc(F)c(C(=O)c2c[nH]c3ncc(Cl)cc23)c1F
Method in brief: as §1

[8] = compound: CCCc1cc(C)[nH]c(=O)c1CNC(=O)c1cc(-c2ccnc(N3CCN(C)CC3)c2)cc2c1cnn2C(C)C
Method in brief: as §1

[9] = compound: CCN(CC)Cc1ccc2cc(COC(=O)Nc3ccc(C(=O)NO)cc3)ccc2c1 [givinostat]
Method in brief: as §1

[10] = compound: CCN(CCCOc1ccc2c(Nc3cc(CC(=O)Nc4cccc(F)c4)[nH]n3)ncnc2c1)CCOP(=O)(O)O [barasertib]
Method in brief: as §1

[11] = compound: CC[C@@H]1C(=O)N(C)c2cnc(Nc3ccc(C(=O)NC4CCN(C)CC4)cc3OC)nc2N1C1CCCC1
Method in brief: as §1

[12] = compound: CC[C@@H]1C(=O)N(C)c2cnc(Nc3ccc(C(=O)N[C@H]4CC[C@H](N5CCN(CC6CC6)CC5)CC4)cc3OC)nc2N1C(C)C [volasertib]
Method in brief: as §1

[13] = compound: CC[C@H](C)N1C=C(C2=C(C=C(C=C21)C3=CN=C(C=C3)N4CCNCC4)C(=O)NCC5=C(C=C(NC5=O)C)C)C
Method in brief: as §1

[14] = compound: CC[C@H](C)[C@@H](C(=O)N[C@@H]([C@@H](C)O)C(=O)N[C@@H](CC(C)C)C(=O)[C@]1(CO1)C)NC(=O)[C@H]([C@@H](C)CC)N(C)C(=O)C [epoxomicin]
Method in brief: as §1

[15] = compound: CCn1c(C(=O)N(C2CC2)C2CC2)cc2c3c(ncn3C)c(Nc3cc(C)n(C)n3)nc21
Method in brief: as §1

[16] = compound: CCn1cc(-c2ccnc3[nH]c(-c4cccc(CN(C)C)c4)cc23)c(-c2ccc(NC(=O)N(C)C)cc2)n1
Method in brief: as §1

[17] = compound: CN(C)CC(=O)Nc1ccc2[nH]c(=O)c3ccccc3c2c1
Method in brief: as §1

[18] = compound: CN(CCOC1=CC=C(C=C1)C[C@H]2C(=O)NC(=O)S2)C3=CC=CC=N3 (racemic) [rosiglitazone]
Method in brief: as §1

[19] = compound: CN1C2=C(C3=C1C(=O)N(N=C3)CC4=CC(=CC=C4)N)SC(=C2)S(=O)C
Method in brief: as §1

[20] = compound: CN1CCC(CNc2ccc3ncc(-c4cccc(OC(F)(F)F)c4)n3n2)CC1
Method in brief: as §1

Sequence of UniProt P43897 (P43897 whole entry, looked up): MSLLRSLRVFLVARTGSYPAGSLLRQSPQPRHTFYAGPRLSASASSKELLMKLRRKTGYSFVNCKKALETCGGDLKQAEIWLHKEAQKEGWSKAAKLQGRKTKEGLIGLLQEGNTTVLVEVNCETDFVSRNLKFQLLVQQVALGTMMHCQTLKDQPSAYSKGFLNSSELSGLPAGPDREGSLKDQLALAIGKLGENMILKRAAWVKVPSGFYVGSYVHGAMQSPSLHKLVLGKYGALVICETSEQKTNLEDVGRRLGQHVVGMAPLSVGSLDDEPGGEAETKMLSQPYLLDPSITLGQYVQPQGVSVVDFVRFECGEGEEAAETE
Sequence of UniProt O95801 (O95801 whole entry, looked up): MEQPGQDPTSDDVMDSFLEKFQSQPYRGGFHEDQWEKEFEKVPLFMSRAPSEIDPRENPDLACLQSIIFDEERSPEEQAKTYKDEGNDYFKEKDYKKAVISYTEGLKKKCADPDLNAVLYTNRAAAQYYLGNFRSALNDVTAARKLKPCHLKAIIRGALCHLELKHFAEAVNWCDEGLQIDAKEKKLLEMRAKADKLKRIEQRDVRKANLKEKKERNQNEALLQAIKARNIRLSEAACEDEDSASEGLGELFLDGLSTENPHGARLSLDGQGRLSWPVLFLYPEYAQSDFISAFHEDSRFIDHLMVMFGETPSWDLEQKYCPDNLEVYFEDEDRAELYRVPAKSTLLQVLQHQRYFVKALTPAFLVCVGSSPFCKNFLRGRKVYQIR
Sequence of UniProt Q9P0T7 (Q9P0T7 whole entry, looked up): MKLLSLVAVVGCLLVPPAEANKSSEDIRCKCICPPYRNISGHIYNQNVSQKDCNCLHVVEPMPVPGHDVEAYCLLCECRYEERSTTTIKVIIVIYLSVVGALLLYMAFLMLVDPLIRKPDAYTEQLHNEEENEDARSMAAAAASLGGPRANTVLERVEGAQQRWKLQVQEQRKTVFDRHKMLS
Sequence of UniProt Q93009 (Q93009 whole entry, looked up): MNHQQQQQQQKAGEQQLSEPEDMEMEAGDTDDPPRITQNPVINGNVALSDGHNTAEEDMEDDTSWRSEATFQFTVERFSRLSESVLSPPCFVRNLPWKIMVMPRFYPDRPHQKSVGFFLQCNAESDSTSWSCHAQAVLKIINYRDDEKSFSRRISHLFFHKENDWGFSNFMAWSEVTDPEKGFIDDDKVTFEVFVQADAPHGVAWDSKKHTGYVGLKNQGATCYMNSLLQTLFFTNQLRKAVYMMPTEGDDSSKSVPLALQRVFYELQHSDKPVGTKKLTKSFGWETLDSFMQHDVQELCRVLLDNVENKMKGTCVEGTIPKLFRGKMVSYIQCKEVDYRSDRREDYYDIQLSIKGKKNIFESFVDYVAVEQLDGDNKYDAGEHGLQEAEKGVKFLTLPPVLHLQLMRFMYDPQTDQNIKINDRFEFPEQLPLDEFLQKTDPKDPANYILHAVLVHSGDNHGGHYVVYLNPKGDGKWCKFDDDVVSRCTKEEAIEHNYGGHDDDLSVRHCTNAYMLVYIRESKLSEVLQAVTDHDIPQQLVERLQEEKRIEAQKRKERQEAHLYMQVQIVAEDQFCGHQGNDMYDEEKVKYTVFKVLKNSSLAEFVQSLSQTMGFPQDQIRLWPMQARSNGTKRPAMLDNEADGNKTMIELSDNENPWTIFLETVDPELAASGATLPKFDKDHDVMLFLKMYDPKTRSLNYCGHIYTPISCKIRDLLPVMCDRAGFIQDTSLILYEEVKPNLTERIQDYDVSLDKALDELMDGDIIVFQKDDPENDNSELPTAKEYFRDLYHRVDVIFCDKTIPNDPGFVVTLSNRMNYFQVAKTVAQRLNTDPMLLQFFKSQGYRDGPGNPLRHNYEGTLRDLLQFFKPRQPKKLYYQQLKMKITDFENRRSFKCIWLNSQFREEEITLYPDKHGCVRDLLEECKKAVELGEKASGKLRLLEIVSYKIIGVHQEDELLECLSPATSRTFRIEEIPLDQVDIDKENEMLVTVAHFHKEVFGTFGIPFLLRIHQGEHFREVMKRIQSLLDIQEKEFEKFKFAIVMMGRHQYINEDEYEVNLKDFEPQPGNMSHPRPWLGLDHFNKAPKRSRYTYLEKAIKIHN
Sequence of UniProt Q9UK41 (Q9UK41 whole entry, looked up): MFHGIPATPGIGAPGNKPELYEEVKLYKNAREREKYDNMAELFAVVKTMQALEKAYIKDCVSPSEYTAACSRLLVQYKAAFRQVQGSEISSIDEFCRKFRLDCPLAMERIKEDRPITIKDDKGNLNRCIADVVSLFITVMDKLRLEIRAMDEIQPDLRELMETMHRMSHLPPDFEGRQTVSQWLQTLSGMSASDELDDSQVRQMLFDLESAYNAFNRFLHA
Sequence of UniProt Q7Z6J8 (Q7Z6J8 whole entry, looked up): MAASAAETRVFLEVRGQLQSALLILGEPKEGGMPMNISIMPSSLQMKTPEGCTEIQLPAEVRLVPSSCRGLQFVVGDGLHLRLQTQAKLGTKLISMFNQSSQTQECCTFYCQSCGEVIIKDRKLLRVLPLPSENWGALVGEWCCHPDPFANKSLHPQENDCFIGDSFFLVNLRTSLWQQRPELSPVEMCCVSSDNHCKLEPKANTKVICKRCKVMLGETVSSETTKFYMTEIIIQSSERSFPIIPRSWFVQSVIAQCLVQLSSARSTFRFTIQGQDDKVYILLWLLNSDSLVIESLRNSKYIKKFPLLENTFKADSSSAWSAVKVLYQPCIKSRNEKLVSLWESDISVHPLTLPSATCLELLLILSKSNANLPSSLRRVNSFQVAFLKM
Sequence of UniProt Q96JG6 (Q96JG6 whole entry, looked up): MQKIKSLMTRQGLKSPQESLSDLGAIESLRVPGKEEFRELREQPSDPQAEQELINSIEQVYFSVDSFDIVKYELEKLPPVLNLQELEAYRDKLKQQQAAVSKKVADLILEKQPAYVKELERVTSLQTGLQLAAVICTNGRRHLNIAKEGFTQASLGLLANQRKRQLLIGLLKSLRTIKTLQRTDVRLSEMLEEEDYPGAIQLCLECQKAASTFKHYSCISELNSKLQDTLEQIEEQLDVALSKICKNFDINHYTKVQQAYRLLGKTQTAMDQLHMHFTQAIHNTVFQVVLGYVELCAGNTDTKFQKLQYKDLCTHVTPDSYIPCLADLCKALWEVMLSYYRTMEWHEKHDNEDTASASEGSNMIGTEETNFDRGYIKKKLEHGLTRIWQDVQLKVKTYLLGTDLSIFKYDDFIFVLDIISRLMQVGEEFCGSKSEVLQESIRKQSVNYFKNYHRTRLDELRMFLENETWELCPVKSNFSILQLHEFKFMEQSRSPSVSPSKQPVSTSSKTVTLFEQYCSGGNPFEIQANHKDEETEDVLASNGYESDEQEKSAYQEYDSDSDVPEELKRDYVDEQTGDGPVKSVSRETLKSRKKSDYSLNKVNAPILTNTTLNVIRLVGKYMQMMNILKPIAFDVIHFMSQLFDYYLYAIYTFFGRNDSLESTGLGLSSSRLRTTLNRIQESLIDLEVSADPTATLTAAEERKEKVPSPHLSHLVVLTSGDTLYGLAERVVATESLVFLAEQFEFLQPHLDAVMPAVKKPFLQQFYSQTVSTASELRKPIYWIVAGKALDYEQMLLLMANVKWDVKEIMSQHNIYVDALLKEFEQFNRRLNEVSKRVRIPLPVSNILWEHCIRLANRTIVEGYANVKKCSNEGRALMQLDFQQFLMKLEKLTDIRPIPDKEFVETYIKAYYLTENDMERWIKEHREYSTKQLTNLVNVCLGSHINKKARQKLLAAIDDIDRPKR
Sequence of UniProt Q9BV38 (Q9BV38 whole entry, looked up): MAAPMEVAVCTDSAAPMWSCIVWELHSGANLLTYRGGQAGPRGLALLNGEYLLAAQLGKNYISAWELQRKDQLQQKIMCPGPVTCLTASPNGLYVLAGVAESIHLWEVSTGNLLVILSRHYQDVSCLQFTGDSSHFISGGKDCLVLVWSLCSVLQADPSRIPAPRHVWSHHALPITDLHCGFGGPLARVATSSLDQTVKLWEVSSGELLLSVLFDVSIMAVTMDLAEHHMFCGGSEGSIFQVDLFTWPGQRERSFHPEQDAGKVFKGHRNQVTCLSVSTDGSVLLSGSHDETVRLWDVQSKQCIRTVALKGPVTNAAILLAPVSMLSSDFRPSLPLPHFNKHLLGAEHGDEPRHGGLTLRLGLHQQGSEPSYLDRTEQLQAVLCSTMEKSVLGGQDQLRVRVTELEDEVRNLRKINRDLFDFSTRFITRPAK
Sequence of UniProt Q5T3F8 (Q5T3F8 whole entry, looked up): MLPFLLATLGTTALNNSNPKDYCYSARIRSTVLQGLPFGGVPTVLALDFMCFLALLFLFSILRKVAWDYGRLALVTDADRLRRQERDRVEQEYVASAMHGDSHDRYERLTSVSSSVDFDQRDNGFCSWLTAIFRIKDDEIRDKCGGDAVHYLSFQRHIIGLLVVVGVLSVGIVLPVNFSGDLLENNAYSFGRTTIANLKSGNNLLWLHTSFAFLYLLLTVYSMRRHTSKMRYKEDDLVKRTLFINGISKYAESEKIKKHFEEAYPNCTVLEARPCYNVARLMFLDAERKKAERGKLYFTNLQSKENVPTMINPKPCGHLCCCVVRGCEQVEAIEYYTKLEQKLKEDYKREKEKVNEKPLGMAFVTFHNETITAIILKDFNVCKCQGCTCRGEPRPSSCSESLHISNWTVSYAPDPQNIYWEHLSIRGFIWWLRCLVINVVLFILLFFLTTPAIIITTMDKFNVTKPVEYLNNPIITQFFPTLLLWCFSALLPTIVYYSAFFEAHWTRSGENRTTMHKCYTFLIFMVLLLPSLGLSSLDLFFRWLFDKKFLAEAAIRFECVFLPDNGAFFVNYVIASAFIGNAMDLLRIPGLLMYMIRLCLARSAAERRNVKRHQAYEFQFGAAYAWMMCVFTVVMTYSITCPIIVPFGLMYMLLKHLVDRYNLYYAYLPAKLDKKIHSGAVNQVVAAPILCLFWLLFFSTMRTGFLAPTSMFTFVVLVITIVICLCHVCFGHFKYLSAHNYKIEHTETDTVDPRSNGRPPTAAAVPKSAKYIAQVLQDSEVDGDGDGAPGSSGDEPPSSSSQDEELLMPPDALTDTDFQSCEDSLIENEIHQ

Row | Target | log2 fold change [1] | log2 fold change [2] | log2 fold change [3] | log2 fold change [4] | log2 fold change [5] | log2 fold change [6] | log2 fold change [7] | log2 fold change [8] | log2 fold change [9] | log2 fold change [10] | log2 fold change [11] | log2 fold change [12] | log2 fold change [13] | log2 fold change [14] | log2 fold change [15] | log2 fold change [16] | log2 fold change [17] | log2 fold change [18] | log2 fold change [19] | log2 fold change [20]
1 | WDR18 (UniProt Q9BV38) | -0.042 | 0.08 | 0.016 | 0.014 | -0.035 | 0.04 | -0.003 | 0.004 | -0.025 | 0.013 | 0.034 | -0.1 | 0.022 | 0.016 | 0.039 | -0.026 | -0.017 | 0.007 | 0.018 | -0.002
2 | TTC4 (UniProt O95801) | 0.051 | -0.066 | 0.032 | 0.046 | 0.052 | 0.059 | 0.106 | 0.013 | -0.015 | 0.072 | -0.173 | -0.316 (active) | 0.103 | 0.054 | -0.025 | -0.039 | 0.061 | 0.052 | -0.02 | -0.11
3 | TMEM9 (UniProt Q9P0T7) | -0.024 | -0.041 | 0.057 | -0.008 | 0 | 0.028 | 0.091 | -0.062 | 0.039 | 0.019 | -0.112 | -0.07 | -0.05 | 0.296 (active) | -0.018 | 0.015 | 0.004 | -0.157 | -0.015 | -0.007
4 | VPS50 (UniProt Q96JG6) | -0.007 | -0.076 | 0.054 | 0.054 | -0.052 | 0.077 | 0.066 | 0.09 | 0.014 | 0.059 | -0.168 | -0.415 (active) | 0.08 | 0.009 | -0.037 | -0.026 | 0.009 | 0.008 | 0.036 | -0.101
5 | TSFM (UniProt P43897) | 0.253 | -0.167 | 0.021 | 0.11 | -0.057 | 0.08 | 0.034 | 0.181 | 0.041 | 0.075 | -0.003 | -0.092 | 0.046 | 0.212 | -0.062 | 0.074 | 0.081 | 0.069 | -0.041 | -0.056
6 | TNFRSF8 (UniProt P28908) | -0.047 | 0.01 | -0.076 | -0.005 | 0.008 | -0.028 | -0.015 | 0.031 | -0.007 | -0.006 | 0.134 | 0.011 | -0.034 | 0.016 | -0.003 | -0.016 | 0.009 | -0.011 | -0.051 | 0.201
7 | UBE3D (UniProt Q7Z6J8) | -0.036 | 0.036 | -0.049 | 0.01 | -0.016 | 0.014 | 0.04 | 0.006 | -0.075 | 0.018 | -0.033 | -0.053 | 0.012 | 0.031 | 0.063 | -0.023 | -0.004 | 0.003 | -0.051 | -0.016
8 | TMEM63B (UniProt Q5T3F8) | 0.095 | 0.014 | 0.006 | 0.004 | 0.051 | 0.009 | -0.011 | -0.044 | 0.014 | -0.038 | -0.001 | 0.071 | -0.019 | 0.039 | 0.041 | 0.011 | -0.052 | -0.052 | 0.042 | -0.073
9 | WASHC5 (UniProt Q12768) | -0.011 | -0.011 | 0 | -0.006 | 0.052 | 0.004 | 0.004 | 0.065 | 0.085 | 0.077 | -0.109 | -0.268 | 0.09 | 0.049 | -0.061 | 0.035 | 0.045 | 0.008 | -0.006 | -0.114
10 | USP7 (UniProt Q93009) | 0.054 | -0.046 | 0.007 | 0.012 | 0.015 | 0.036 | 0.068 | 0 | 0.083 | 0.073 | -0.045 | -0.215 | 0.101 | 0.02 | -0.12 | -0.164 | 0.097 | 0.116 | -0.005 | -0.351 (active)
11 | VPS28 (UniProt Q9UK41) | 0.029 | -0.044 | 0.055 | 0.004 | -0.018 | 0.041 | -0.008 | -0.074 | -0.024 | 0.061 | -0.057 | -0.3 (active) | 0.032 | 0.09 | 0.001 | -0.048 | 0.011 | 0.102 | -0.038 | -0.139
